The target in assay [1] is MAP/microtubule affinity-regulating kinase 3 (Homo sapiens) (UniProt P27448). Conditions: at 1 µM.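 Note: reported values are averaged percent inhibition of MARK3.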
Assay [2] deals with T1, MAP/microtubule affinity-regulating kinase 4 (Homo sapiens) (UniProt Q96L34).
T1 sequence (whole entry): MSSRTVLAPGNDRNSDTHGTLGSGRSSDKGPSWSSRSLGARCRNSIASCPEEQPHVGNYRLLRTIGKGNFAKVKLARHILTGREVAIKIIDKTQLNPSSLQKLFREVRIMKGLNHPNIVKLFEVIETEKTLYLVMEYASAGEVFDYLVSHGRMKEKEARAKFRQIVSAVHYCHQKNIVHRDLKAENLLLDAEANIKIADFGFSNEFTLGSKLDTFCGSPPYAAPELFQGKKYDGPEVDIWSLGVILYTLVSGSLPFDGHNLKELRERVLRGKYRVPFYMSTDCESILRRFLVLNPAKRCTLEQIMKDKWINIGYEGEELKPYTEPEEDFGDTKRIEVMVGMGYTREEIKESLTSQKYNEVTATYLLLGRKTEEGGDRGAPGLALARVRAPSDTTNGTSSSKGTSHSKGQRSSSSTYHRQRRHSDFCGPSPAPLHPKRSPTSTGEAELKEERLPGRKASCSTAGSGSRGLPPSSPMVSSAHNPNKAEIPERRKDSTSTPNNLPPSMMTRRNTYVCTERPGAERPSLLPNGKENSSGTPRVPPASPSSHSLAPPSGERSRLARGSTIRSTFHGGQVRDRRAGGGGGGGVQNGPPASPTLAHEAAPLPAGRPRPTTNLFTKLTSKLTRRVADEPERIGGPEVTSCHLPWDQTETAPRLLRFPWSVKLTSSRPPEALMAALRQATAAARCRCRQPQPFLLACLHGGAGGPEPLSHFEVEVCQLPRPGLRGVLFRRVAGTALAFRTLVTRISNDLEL
Conditions: at 0.1 µM.

The target of assay [3] is T1, MAP/microtubule affinity-regulating kinase 4 (Homo sapiens). Conditions: at 1 µM.
For assay [4], the target named is Maternal embryonic leucine zipper kinase (Homo sapiens) (UniProt Q14680). Conditions: at 0.1 µM.
Assay [5] shares this target. Conditions: at 1 µM.
In assay [6] the target is MAP kinase-interacting serine/threonine-protein kinase 1 (Homo sapiens) (UniProt Q9BUB5). Conditions: at 0.1 µM.
The target is the same in assay [7]. Conditions: at 1 µM.
The target in assay [8] is MAP kinase-interacting serine/threonine-protein kinase 2 (Homo sapiens) (UniProt Q9HBH9). Conditions: at 0.1 µM.
Assay [9] shares this target. Conditions: at 1 µM.
The target in assay [10] is Serine/threonine-protein kinase MARK2 (Homo sapiens) (UniProt Q7KZI7). Conditions: at 0.1 µM.
For assay [11] the target is unchanged. Conditions: at 1 µM.
For assay [12], the target named is PAS domain-containing serine/threonine-protein kinase (Homo sapiens) (UniProt Q96RG2). Conditions: at 0.1 µM.
The target is the same in assay [13]. Conditions: at 1 µM.
The target in assay [14] is Phosphorylase b kinase gamma catalytic chain, skeletal muscle/heart isoform (Homo sapiens) (UniProt Q16816). Conditions: at 0.1 µM.
Assay [15] shares this target. Conditions: at 1 µM.
The target of assay [16] is T2, Phosphorylase b kinase gamma catalytic chain, liver/testis isoform (Homo sapiens) (UniProt P15735).
T2 sequence (whole entry): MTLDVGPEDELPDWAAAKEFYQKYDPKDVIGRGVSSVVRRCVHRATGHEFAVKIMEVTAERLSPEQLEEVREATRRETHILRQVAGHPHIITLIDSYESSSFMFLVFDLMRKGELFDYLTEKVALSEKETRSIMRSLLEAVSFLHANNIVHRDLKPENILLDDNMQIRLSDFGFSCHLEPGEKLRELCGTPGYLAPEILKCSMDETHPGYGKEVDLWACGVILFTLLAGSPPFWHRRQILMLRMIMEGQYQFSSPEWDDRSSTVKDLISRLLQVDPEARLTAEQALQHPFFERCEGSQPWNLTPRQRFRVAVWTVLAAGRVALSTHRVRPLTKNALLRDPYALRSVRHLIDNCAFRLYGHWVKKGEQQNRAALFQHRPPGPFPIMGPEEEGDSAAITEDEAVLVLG
Conditions: at 0.1 µM.

For assay [17], the target named is T2, Phosphorylase b kinase gamma catalytic chain, liver/testis isoform (Homo sapiens). Conditions: at 1 µM.
Assay [18] concerns the target Serine/threonine-protein kinase pim-1 (Homo sapiens) (UniProt P11309). Conditions: at 0.1 µM.
Assay [19] shares this target. Conditions: at 1 µM.
Assay [20] deals with Serine/threonine-protein kinase pim-2 (Homo sapiens) (UniProt Q9P1W9). Conditions: at 0.1 µM.

SMILES strings stand for the structures.

Sequence of Maternal embryonic leucine zipper kinase (Homo sapiens) (Q14680 whole entry, looked up): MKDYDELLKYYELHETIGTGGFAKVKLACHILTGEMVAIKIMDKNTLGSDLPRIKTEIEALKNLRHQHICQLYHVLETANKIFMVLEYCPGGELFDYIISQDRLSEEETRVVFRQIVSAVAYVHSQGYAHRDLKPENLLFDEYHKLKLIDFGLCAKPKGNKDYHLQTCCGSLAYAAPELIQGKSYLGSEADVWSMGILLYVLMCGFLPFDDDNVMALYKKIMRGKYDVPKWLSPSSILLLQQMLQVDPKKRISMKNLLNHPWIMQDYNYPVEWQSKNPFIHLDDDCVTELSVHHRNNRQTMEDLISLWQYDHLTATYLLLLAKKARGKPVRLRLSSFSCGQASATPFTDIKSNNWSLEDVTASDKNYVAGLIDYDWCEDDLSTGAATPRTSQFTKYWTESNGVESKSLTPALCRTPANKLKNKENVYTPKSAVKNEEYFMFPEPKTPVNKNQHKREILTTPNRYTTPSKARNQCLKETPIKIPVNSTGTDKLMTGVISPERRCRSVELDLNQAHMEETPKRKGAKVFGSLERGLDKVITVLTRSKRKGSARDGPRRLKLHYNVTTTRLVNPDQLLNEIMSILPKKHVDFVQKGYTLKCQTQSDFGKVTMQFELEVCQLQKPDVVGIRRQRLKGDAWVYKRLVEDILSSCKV
Sequence of Serine/threonine-protein kinase MARK2 (Homo sapiens) (Q7KZI7 whole entry): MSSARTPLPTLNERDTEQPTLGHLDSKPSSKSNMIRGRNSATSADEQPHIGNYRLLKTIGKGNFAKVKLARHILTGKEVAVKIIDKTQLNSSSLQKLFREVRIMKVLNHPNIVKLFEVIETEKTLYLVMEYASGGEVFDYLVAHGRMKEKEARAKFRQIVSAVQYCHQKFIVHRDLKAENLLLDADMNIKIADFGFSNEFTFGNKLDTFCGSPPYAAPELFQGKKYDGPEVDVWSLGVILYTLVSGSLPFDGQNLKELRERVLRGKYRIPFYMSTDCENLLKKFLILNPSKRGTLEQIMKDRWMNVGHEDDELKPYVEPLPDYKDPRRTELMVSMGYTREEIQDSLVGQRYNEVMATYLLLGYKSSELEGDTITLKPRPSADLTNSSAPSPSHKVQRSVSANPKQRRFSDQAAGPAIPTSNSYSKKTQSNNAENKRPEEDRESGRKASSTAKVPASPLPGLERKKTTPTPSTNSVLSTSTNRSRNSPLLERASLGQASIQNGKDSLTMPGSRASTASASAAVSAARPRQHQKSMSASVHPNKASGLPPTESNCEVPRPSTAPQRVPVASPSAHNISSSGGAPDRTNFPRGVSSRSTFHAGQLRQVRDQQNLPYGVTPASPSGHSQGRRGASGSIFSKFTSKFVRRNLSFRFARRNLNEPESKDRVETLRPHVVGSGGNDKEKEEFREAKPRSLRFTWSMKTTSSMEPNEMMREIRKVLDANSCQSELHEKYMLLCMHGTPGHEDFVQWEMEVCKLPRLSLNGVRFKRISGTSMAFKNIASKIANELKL
Sequence of MAP/microtubule affinity-regulating kinase 3 (Homo sapiens) (P27448 whole entry, looked up): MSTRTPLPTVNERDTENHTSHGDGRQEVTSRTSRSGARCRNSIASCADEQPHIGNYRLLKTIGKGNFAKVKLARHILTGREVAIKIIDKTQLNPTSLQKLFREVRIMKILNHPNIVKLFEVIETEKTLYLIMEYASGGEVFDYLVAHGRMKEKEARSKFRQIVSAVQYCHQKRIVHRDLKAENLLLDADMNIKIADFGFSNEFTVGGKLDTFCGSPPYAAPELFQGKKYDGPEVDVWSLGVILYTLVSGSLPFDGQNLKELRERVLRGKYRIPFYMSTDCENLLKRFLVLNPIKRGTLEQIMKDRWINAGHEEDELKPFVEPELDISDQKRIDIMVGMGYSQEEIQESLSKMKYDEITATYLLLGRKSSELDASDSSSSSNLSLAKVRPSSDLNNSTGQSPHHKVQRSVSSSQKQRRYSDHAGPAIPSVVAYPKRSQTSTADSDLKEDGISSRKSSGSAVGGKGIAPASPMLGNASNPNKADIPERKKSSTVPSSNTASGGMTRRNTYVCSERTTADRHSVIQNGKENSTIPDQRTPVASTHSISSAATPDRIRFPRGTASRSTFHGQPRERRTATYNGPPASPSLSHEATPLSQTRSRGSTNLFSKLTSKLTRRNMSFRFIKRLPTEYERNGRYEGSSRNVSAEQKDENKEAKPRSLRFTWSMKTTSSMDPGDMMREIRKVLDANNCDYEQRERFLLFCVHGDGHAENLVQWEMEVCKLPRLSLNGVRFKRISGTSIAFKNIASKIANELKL
Sequence of Phosphorylase b kinase gamma catalytic chain, skeletal muscle/heart isoform (Homo sapiens) (Q16816 whole entry, looked up, canonical isoform): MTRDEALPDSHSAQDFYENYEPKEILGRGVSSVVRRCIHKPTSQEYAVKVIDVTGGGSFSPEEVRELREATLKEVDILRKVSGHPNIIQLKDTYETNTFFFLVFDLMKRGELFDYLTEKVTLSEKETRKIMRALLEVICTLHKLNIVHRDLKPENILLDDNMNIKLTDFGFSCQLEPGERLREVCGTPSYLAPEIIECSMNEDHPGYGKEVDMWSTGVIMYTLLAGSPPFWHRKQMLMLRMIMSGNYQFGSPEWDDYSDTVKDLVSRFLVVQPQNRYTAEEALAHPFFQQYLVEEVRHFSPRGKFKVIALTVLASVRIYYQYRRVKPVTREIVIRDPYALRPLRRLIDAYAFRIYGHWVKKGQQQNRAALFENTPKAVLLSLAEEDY
Sequence of Serine/threonine-protein kinase pim-1 (Homo sapiens) (P11309 whole entry, looked up): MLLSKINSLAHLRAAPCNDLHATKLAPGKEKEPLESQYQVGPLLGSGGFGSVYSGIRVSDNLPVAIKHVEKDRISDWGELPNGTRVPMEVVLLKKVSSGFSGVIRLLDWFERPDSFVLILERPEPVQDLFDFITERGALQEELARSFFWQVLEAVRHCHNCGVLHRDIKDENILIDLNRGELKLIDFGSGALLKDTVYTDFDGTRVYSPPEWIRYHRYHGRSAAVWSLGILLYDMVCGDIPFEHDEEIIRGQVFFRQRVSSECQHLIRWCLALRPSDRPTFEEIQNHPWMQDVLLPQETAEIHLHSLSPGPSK
Sequence of MAP kinase-interacting serine/threonine-protein kinase 2 (Homo sapiens) (Q9HBH9 whole entry, looked up): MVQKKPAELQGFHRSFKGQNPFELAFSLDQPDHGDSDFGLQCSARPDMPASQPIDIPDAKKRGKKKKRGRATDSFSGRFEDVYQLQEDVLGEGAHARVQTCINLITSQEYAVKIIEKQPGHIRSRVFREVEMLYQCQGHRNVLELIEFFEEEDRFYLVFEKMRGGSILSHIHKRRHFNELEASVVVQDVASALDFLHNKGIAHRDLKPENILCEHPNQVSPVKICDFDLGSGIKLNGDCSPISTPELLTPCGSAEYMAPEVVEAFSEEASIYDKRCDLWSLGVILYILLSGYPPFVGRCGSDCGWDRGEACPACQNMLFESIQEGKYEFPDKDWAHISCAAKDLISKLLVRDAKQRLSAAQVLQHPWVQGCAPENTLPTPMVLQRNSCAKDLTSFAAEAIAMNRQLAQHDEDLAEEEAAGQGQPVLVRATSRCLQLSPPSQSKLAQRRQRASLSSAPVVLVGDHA
Sequence of MAP kinase-interacting serine/threonine-protein kinase 1 (Homo sapiens) (Q9BUB5 whole entry, looked up): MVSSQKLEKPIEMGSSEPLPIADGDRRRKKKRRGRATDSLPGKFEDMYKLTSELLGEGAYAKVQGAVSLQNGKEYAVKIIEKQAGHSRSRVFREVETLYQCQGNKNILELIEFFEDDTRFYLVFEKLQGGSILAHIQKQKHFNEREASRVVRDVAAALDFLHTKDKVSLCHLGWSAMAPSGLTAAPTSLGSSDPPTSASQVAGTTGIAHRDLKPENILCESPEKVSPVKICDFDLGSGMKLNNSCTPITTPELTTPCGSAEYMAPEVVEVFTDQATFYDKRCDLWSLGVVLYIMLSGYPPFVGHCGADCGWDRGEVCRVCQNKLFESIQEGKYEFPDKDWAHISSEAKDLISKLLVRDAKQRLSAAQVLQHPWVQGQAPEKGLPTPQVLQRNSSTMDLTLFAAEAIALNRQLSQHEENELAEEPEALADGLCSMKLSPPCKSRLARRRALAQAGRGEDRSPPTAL
Sequence of Serine/threonine-protein kinase pim-2 (Homo sapiens) (Q9P1W9 whole entry, looked up): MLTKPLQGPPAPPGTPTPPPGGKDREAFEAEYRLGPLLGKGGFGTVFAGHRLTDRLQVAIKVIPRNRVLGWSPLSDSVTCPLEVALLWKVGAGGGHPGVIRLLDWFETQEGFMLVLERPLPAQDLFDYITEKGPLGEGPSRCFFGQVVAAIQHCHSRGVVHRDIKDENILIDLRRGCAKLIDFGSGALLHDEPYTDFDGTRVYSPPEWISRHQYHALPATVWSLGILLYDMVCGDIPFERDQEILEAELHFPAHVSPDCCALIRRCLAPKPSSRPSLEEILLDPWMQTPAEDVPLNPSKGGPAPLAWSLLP

As usually defined, the inhibition is the drop in the measured response relative to a control, in per cent. In the case of `CCCNc1cccc(-n2ncc3c(N/N=C/c4ccncc4)ncnc32)c1`, the inhibition in assay [1] was 9.23%; in assay [2] it was 0.58%; in assay [3] it was 9.44%; in assay [4], -0.14%; in [5] it was 3.93%; in [6], 31.2%. Moreover, the inhibition in [7] was found to be 69.1%; in [8] it was 37.6%; in [9] it was 72.2%; in [10], 0.04%; in [11], 4.97%; in assay [12], 1.18%. For the same molecule, the inhibition in assay [13] turned out to be 3.05%; in [14], 2.76%; in assay [15] it was 19.5%; in assay [16], 2.56%; in assay [17], 7.69%; in [18], 0.64%. For the same molecule, the inhibition in assay [19] was found to be 1.01%; in assay [20], 1.23%.
Regarding `CC1=C(C(=O)Nc2ccc3[nH]nc(C)c3c2)C(c2ccc(C(F)(F)F)cc2)CC(=O)N1` (stereo not given), the inhibition in [1] was 5.26%; in assay [2], -0.05%; in [3], 3.18%; in assay [4], 3.65%; in assay [5], 18%; in assay [6], 3.53%. Also, the inhibition in assay [7] was 6.23%; in assay [8] it was 1.45%; in assay [9], 4.23%; in assay [10], 0.75%; in assay [11] it was 4.76%; in [12] it was 0.2%. The inhibition was -1.78% in assay [13]; 4.32% in assay [14]; 0.7% in [15]; 2.48% in assay [16]; -2.45% in assay [17]; 1.05% in assay [18]. For the same molecule, the inhibition in assay [19] and in assay [20] was 0% each time.
For the molecule `CC1(C)CC(n2cnc(-c3ccc(F)cc3)c2-c2ccnc(N)n2)CC(C)(C)N1`, the inhibition in assay [1] turned out to be 1.48%; in [2], 1.1%; in assay [3] it was 1.23%; in assay [4], 2.12%; in [5] it was 3.51%; in [6], 1.11%. Moreover, the inhibition in assay [7] was 2.81%; in assay [8] it was 0.35%; in assay [9], 0.79%; in [10], 0.16%; in assay [11] it was 0.44%; in assay [12] it was -1.3%. For the same molecule, the inhibition is -0.73% in assay [13]; 3.51% in [14]; 2.36% in assay [15]; -0.42% in [16]; -1.13% in assay [17]; 0.93% in [18]. For the same molecule, the inhibition was found to be 1.49% in assay [19] and 0.4% in assay [20].
For the molecule `CNC(=O)c1ncccc1Nc1nc(Nc2cc3c(cc2OC)CCCN3C(=O)CN(C)C)nc2[nH]ccc12`, the inhibition worked out at 3.77% in [1]; 2.04% in assay [2]; 4.01% in [3]; 3.77% in assay [4]; 18.2% in [5]; 2.12% in assay [6]. Also, the inhibition is 3.28% in assay [7]; 1.22% in assay [8]; 1.54% in [9]; 2.14% in assay [10]; 4.82% in assay [11]; 0.42% in [12]. In addition, the inhibition is -3.51% in [13]; 5.77% in [14]; 26.6% in assay [15]; 5.37% in [16]; 3.8% in [17]; 18.9% in assay [18]. Also, the inhibition in [19] is 65.9%; in assay [20] it was 1.04%.
On to `Cc1c2ccc(N(C)c3ccnc(Nc4cccc(S(N)(=O)=O)c4)n3)cc2nn1C`, for which the inhibition turned out to be 5.76% in assay [1]; 2.63% in [2]; 5.35% in assay [3]; 3.62% in assay [4]; 3.67% in assay [5]; 1.23% in assay [6]. The inhibition was 4.05% in assay [7]; -0.12% in [8]; 3.7% in [9]; 1.14% in [10]; 4.84% in assay [11]; 0.26% in assay [12]. Also, the inhibition in [13] is -1.92%; in assay [14], 4.4%; in assay [15] it was 7.27%; in assay [16], 4.88%; in assay [17] it was 3.28%; in [18] it was 0.43%. For the same molecule, the inhibition in assay [19] was 1.01%; in assay [20], -3.44%.
With `c1cnn2ncc(-c3ccnc(NCCCN4CCOCC4)n3)c2c1`, the inhibition in [1] was -0.34%; in [2], 1.05%; in assay [3] it was 2.05%; in assay [4], 4.35%; in assay [5] it was 11.9%; in [6], 4.1%. Besides, the inhibition is 10.9% in assay [7]; 1.64% in [8]; 7.83% in assay [9]; -1.43% in [10]; -1.01% in assay [11]; -1.6% in assay [12]. Further, the inhibition in assay [13] was -2.98%; in [14] it was 4.51%; in assay [15] it was 4.16%; in assay [16] it was 4.4%; in assay [17], 2.46%; in [18] it was -0.24%. The figures for the inhibition in assay [19] and in assay [20] were 1.23% and -0.27%, respectively.
As to `CCN1CCC(C(=O)Nc2n[nH]c3nnc(-c4cccc(F)c4F)cc23)CC1`, the inhibition in [1] is 1.76%; in assay [2], 0.44%; in [3], 2.52%; in [4], -1.02%; in assay [5], -1.79%; in assay [6], 1.56%. The inhibition in assay [7] is 3.13%; in [8], 0.51%; in [9] it was 1.47%; in assay [10], -2.48%; in assay [11] it was 1.95%; in assay [12], 1.35%. Further, the inhibition in [13] is 0.26%; in [14] it was 1.99%; in [15], 4.68%; in assay [16] it was -0.86%; in assay [17] it was -1.05%; in assay [18], -0.82%. Also, the inhibition in [19] stood at 0.91%; in [20], 0.04%.

Source of the values: ChEMBL document CHEMBL1961873, “Compounds: GSK PKIS; Assays: Nanosyn kinase panel” (2012).
